Active and inactive are the calls of the source.
Experiments:
[1] = system: Plasmodium falciparum Sir2 (PF13_0152, Sir2A); experiment: pfSir2 binders on small-molecule microarrays, primary screen, biochemical, small-molecule microarray, 635 nm fluorescence (AID 1098); details: small-molecule microarray binding, fluorescence 635 nm; higher = more signal;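 note: score merges spot fluorescence intensity with its signal-to-noise ratio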
[2] = small-molecule microarray binders of probe aDKK1, primary screen, biochemical, biotinylated probe, 635/667 nm fluorescence (AID 1099); details: higher = more signal;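 note: score merges 667nm spot fluorescence with signal to noise across triplicate slides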
[3] = small-molecule microarray binders of probe aCHRDL2, primary screen, biochemical, biotinylated probe, 635/667 nm fluorescence (AID 1100); details: higher = more signal
[4] = splicing luciferase reporter signal modulators, primary screen, spliceosome inhibition project, cell-based, HEK293, splice +/- reporter (AID 1101); details: luminescence, 24 h, higher = more signal, called active from +8 up or from −8 down;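 note: HEK293 cells carrying a splicing-competent luciferase reporter gene; test concentration not given here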
[5] = target: Fibroblast growth factor 10 (Homo sapiens) (UniProt O15520); experiment: FGF10 binders on small-molecule microarrays, primary screen, biochemical, small-molecule microarray, 635 nm fluorescence (AID 1102); details: FGF10 binding, fluorescence 635 nm, higher = more signal
[6] = system: glycogen synthase kinase-3 (GSK3A per assay name; protocol says GSK3B); experiment: GSK3 binders on small-molecule microarrays, primary screen, biochemical, small-molecule microarray, 635 nm fluorescence, GSK3A (AID 1103); details: small-molecule microarray binding, fluorescence 635 nm; higher = more signal; note: the record names both GSK3A and GSK3B
[7] = target: Epidermal growth factor receptor (Homo sapiens) (UniProt P00533); experiment: EGFR binders on small-molecule microarrays, primary screen, biochemical, small-molecule microarray, 635 nm fluorescence (AID 1104); details: EGFR binding, higher = more signal;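 note: score merges 667 nm emission intensity with spot signal to noise over triplicate slides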
[8] = target: Follistatin-related protein 3 (Homo sapiens) (UniProt O95633); experiment: FSTL3 binders on small-molecule microarrays, primary screen, biochemical, small-molecule microarray, 635 nm fluorescence (AID 1105); details: FSTL3 binding, higher = more signal;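 note: score merges emission near 667 nm and signal to noise per printed spot across three slides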
[9] = target: Dickkopf-related protein 1 (Homo sapiens) (UniProt O94907); experiment: DKK1 binders on small-molecule microarrays, primary screen, biochemical, small-molecule microarray, 635 nm fluorescence scan (AID 1106); details: DKK1 binding, higher = more signal;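 note: score merges emission near 667 nm with signal to noise over three replicate slides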
[10] = system: Inhibin beta A chain (activin A); experiment: INHBA (activin A) binders on microarrays, primary screen, biochemical, small-molecule microarray, 635 nm fluorescence scan (AID 1107); details: small-molecule microarray binding, higher = more signal;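 note: mouse activin A protein probed at 4.33 µg/mL on printed slides; score merges bound-protein fluorescence near 667 nm with spot signal-to-noise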
[11] = system: Human papillomavirus type 1a protein E7 (residues 44-93); experiment: HPV1a E7 fragment binders on microarrays, primary screen, biochemical, small-molecule microarray, residues 44-93, 635 nm fluorescence (AID 1108); details: small-molecule microarray binding, fluorescence 635 nm; higher = more signal;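 note: E7 fragment applied at 1 µg/mL in TBST for 1 h at 4 C; score combines spot fluorescence with its signal to noise ratio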
[12] = modulators of HCV replicon luciferase signal, primary screen, HCV replication inhibitor project, Huh7 cells, luciferase reporter (AID 1109); details: 48 h, higher = more signal;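 note: huh7 hepatoma cells harbouring a luciferase neomycin HCV replicon reporter; luciferase luminescence as measure of HCV replicon replication; test concentration not given here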
[13] = target: Left-right determination factor 2 (Homo sapiens) (UniProt O00292); experiment: LEFTY2 binders on small-molecule microarrays, primary screen, biochemical, small-molecule microarray, 635 nm fluorescence scan (AID 1110); details: LEFTY2 binding, higher = more signal
[14] = target: Calmodulin-1 (Homo sapiens) (UniProt P0DP23); experiment: CALM1 binders on microarrays, EGTA buffer, profiling panel, biochemical, small-molecule microarray, Cy5-labelled CALM1 (AID 1111); details: Cy5-CALM1 binding fluorescence, higher = more signal;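 note: labelled calmodulin applied in Tris saline Tween buffer holding calcium plus EGTA and DTT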
[15] = target: Calmodulin-1 (Homo sapiens) (UniProt P0DP23); experiment: calcium-bound CALM1 binders on microarrays, profiling panel, artefact control for SMM control-protein annotation, biochemical, small-molecule microarray, Cy5-labelled CALM1, plus calcium (AID 1112); details: Cy5-CALM1 binding fluorescence, higher = more signal;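 note: score merges spot fluorescence with signal to noise from triplicate slides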
[16] = small-molecule microarray binders of probe aWnt5a, primary screen, biochemical, biotinylated probe, 635/667 nm fluorescence (AID 1113); details: higher = more signal;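 note: score merges 667 nm fluorescence intensity with signal-to-noise per printed feature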
[17] = small-molecule microarray binders of probe aShh, primary screen, biochemical, biotinylated probe, 635/667 nm fluorescence (AID 1114); details: higher = more signal;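 note: probe is biotin-labelled aShh protein from a stem cell growth factor screen; measures binding of labelled protein to compounds printed on the slide; score merges feature fluorescence at 667 nm with signal-to-noise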
[18] = small-molecule microarray binders of probe aNog, primary screen, biochemical, biotinylated probe, 635/667 nm fluorescence (AID 1115); details: higher = more signal;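 note: probe is biotinylated aNog protein used at 0.15 µg/mL for 1 h at 4 C; z-score combines 667 nm fluorescence of each spot with its signal to noise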
[19] = target: Torsin-1A-interacting protein 1 (Homo sapiens) (UniProt Q5JTV8); experiment: LAP1 binders from COS7 cell lysate, primary screen, small-molecule microarray, 635/667 nm fluorescence (AID 1116); details: COS7-hLAP1 lysate binding, 635 nm fluorescence, higher = more signal
[20] = target: Alpha-bungarotoxin (Bungarus multicinctus) (UniProt P60615); experiment: alpha-bungarotoxin binders on microarray, profiling panel, artefact control for SMM control protein annotation, biochemical, small-molecule microarray, Alexa647 label, 635/667 nm fluorescence (AID 1117); details: alpha-BTX-A647 binding fluorescence, higher = more signal
Chain of Alpha-bungarotoxin (Bungarus multicinctus) (P60615 whole entry, looked up): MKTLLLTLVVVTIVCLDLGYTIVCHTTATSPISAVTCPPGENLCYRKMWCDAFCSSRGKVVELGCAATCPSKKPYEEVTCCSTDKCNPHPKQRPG

Chain of Left-right determination factor 2 (Homo sapiens) (O00292 whole entry, looked up): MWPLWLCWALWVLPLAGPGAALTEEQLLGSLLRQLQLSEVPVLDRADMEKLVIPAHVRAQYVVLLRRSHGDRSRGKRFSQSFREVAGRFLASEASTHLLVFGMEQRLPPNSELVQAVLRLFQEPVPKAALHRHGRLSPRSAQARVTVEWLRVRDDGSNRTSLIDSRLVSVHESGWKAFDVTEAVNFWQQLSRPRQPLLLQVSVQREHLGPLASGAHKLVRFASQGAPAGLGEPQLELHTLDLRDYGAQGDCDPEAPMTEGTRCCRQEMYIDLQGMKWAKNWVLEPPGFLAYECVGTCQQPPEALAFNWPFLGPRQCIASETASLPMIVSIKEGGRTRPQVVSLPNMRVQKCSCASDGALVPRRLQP
Chain of Fibroblast growth factor 10 (Homo sapiens) (O15520 whole entry, looked up): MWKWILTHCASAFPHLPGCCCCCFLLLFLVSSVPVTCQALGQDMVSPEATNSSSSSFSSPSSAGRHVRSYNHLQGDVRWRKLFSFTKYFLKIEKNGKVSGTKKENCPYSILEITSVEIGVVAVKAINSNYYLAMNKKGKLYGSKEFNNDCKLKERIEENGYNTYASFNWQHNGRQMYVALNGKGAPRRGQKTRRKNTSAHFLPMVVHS
Chain of Follistatin-related protein 3 (Homo sapiens) (O95633 whole entry, looked up): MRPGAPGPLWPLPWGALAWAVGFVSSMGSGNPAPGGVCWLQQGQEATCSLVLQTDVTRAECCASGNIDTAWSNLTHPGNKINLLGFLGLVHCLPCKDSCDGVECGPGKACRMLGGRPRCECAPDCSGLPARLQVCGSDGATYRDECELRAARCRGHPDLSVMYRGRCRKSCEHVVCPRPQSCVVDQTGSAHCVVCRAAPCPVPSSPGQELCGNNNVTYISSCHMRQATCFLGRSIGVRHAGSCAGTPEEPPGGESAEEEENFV
Chain of Torsin-1A-interacting protein 1 (Homo sapiens) (Q5JTV8 whole entry, looked up): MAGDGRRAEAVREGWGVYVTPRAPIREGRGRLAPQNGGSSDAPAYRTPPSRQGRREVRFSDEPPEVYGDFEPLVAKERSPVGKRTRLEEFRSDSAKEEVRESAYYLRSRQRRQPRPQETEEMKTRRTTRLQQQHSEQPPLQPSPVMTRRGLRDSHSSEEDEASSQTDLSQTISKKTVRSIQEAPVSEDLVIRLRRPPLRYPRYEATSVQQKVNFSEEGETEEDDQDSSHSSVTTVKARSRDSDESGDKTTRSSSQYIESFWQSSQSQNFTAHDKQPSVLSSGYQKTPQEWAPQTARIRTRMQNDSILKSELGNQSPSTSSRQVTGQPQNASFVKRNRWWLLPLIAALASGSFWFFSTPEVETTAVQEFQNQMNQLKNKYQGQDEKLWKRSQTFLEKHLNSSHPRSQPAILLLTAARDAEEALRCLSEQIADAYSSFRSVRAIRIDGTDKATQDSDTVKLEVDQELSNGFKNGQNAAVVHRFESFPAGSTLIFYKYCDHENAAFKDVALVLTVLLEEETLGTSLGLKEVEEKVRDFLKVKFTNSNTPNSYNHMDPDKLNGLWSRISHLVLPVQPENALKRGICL
Chain of Dickkopf-related protein 1 (Homo sapiens) (O94907 whole entry, looked up): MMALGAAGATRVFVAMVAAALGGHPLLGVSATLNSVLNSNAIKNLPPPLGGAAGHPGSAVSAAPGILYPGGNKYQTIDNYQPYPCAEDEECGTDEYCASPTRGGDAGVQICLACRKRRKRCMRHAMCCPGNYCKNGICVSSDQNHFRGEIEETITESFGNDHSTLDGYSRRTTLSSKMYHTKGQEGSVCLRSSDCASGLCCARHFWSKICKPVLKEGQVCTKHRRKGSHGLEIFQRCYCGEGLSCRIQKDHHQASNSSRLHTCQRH
Chain of Epidermal growth factor receptor (Homo sapiens) (P00533 whole entry, looked up): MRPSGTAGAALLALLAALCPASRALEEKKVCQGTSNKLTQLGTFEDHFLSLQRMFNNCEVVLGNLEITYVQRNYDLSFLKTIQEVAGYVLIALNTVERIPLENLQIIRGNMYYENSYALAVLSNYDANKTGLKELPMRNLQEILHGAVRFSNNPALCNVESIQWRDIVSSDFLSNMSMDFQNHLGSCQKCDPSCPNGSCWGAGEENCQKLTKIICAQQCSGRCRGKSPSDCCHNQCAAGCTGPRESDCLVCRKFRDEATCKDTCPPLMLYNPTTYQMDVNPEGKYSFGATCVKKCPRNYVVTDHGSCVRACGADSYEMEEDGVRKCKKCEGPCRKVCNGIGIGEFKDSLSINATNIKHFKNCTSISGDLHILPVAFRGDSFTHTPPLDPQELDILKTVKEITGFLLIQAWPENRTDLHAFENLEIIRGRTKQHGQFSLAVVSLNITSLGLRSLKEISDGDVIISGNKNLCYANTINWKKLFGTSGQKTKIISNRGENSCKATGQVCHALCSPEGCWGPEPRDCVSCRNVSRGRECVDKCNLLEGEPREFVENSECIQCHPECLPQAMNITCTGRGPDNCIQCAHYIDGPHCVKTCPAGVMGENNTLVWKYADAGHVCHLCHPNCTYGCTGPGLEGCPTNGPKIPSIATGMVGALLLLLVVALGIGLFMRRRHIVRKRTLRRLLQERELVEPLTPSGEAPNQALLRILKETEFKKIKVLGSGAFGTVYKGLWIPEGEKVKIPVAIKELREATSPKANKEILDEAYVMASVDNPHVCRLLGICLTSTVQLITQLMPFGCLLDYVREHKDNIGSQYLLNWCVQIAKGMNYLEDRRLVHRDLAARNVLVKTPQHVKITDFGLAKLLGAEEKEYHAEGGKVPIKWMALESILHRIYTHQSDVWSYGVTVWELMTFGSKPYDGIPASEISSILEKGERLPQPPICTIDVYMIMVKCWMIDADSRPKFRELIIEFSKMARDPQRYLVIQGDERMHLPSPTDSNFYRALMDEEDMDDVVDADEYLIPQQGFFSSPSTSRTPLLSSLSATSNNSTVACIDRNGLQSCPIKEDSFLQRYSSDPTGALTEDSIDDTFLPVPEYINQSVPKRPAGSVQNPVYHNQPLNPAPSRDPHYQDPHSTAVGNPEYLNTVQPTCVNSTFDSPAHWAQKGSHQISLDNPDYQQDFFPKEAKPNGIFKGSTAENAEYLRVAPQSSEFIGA

SMILES	composite z-score [1]	composite z-score [2]	composite z-score [3]	z-score [4]	composite z-score [5]	composite z-score [6]	composite z-score [7]	composite z-score [8]	composite z-score [9]	composite z-score [10]	composite z-score [11]	z-score [12]	composite z-score [13]	composite z-score [14]	composite z-score [15]	composite z-score [16]	composite z-score [17]	composite z-score [18]	composite z-score [19]	composite z-score [20]
COC(=O)CC=C[C@@H](C)[C@@H](C=NOC(C)CN1CCCCc2nc(C)c(C)cc21)OC (stereo not given in full)	0.519	-0.343	-0.613	0.854 (inactive)	-0.285	0.959	0.686	0.975	1.33	1.19	1.04	-1.23	1.11	-0.452	-1.05	-0.1	-0.138	-0.619	0.449	0.143
Cc1cc2c(nc1C)CCCCN2CC(O)CN1CCCc2nc(-c3ccc(Br)cc3)ccc21 (stereo not given)	0.704	-0.0514	-0.332	0.0168 (inactive)	0.874	0.62	0.597	1.21	0.446	0.481	0.599	-0.116	0.615	0.114	-0.823	0.093	0.304	0.17	0.404	0.888
O=C1[C@H]2[C@H]3[C@H](O)[C@H](O)CC(=NOC[C@@H](O)COCc4ccco4)[C@@H]3CC[C@H]2C(=O)N1C1CCCCC1	0.225	-0.401	-1.26	0.76 (inactive)	-0.102	1.04	0.783	1.36	1.46	1.23	0.814	-0.337	0.72	-0.608	-1.66	-0.124	-0.206	-0.5	0.289	-0.0636
C[C@@H](c1ccccc1)N1C(=O)[C@H]2[C@H]3[C@H](O)[C@H](O)CC(=NOC[C@@H](O)COCc4ccco4)[C@H]3CC[C@H]2C1=O	0.975	-0.427	-1.27	0.319 (inactive)	-0.185	1.21	1.07	1.14	1.59	0.574	-0.788	-0.978	0.858	-0.858	-1.65	-0.196	0.0952	-0.285	-0.175	-0.0662
CCOC(=O)NN=C1C[C@@H](O)[C@@H](O)[C@@H]2[C@@H]3C(=O)N(CC)C(=O)[C@@H]3CC[C@H]12	-0.04	-0.115	-0.254	-0.322 (inactive)	0.125	-0.256	0.283	-0.188	0.191	-0.145	-0.307	0.276	0.346	-0.317	-0.325	-0.176	-0.0813	-0.244	0.0626	-0.113
O=C1C[C@@H](O)[C@@H](O)[C@@H]2[C@@H]3C(=O)N(C4CCCCC4)C(=O)[C@@H]3CC[C@@H]12	0.607	-0.28	-0.504	0.602 (inactive)	1.11	0.235	0.613	0.59	0.555	-0.156	0.242	-0.331	0.697	-0.0958	-0.397	-0.177	0.0898	-0.104	0.462	0.882
CCc1cc2c(nc1CC)CCN(CCC(C)=NOC(C)CN1CCCCc3nc(C)c(C)cc31)C2 (stereo not given)	0.526	-0.0521	-0.215	-0.242 (inactive)	0.628	1.25	0.81	1.19	0.841	1.31	1.38	-4.08	0.772	0.499	0.455	-0.0735	0.0639	-0.1	0.272	0.946

From PubChem BioAssay
